Measured values published in PubChem BioAssay (NCI).
The panel holds about 83,000 compounds, 20% with a hit somewhere; the sample as a whole holds those more often.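 Interpretation: 100, growth as untreated; towards 0, rising growth inhibition; 0, no net growth; 0 to -100, cell death. Compounds scoring below 10 were considered active.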 Values without a mark were called inactive. The source made the active and inactive calls.

System: HL-60(TB) leukemia
Experiment: NCI-60 one-dose screen, 48 h (100 = growth as untreated, 0 = no growth, -100 = all killed)
Conditions: 10 µM unless noted

| SMILES | growth |
| --- | --- |
| COC(=O)[C@H](C(C)C)n1c(=O)c2cc(OC)c(OC)cc2c2cnc3[nH]ccc3c21 | 16.1% |
| Cc1nc(C)c(C(=O)O)cc1C(=O)O | 106% |
| Nc1c(CNCc2nnn(Cc3ccccc3)c2N)nnn1Cc1ccccc1 | 103% |
| Cc1ncc(C(=O)Nc2ccc(CN3CCN(C)CC3)c(C(F)(F)F)c2)cc1C#Cc1c(N)ncc2ccc(C#N)cc12 | 45.8% |
| CCn1c(=O)c2c(=O)c3c4c(oc3oc2c2ccccc21)C(=O)c1ccccc1C4=O | -18.8% (active) |
| C#CCn1cc(C=C2C(=O)N(C)C(=O)N(C)C2=O)c2cc(Cl)ccc21 | 105% |
| CC/C=C\C[C@H](O)C/C=C1/C(=O)C=C[C@@H]1C/C=C\CCCCO | 36.4% |
| COc1ccc(-c2c(N)n[nH]c2-c2ccccc2O)cc1OC | 110% |
| Cc1ccc(-c2nc(C#N)c(S(=O)(=O)N(C)CCO)o2)cc1 | -18.1% (active) |
| COc1cc(-c2c(-c3ccccc3)c[nH]c2C(=O)NCCCO)c(OC)c2c1OCO2 | 91.4% |
| CC(C)CNc1nc(N=[N+]=[N-])nc(NCC(C)C)n1 | 48.9% [100 µM] |
| O=C(O)COc1ccc2c(=O)c3sc4c(=O)c5ccccc5c(=O)c4c3c(=O)c2c1 | 42.7% |
| CN(C)c1ccc(/C=C2\C=C(c3ccccc3)N(CCc3ccccc3)C2=O)cc1 | 74.5% |
| CN(C)c1ccc(N=Nc2cccc3ccccc23)cc1 | 77.4% |
| CCc1cc2c(cc1N1CCC(N3CCOCC3)CC1)C(C)(C)c1[nH]c3cc(C#N)ccc3c1C2=O | -6.15% (active) |
| O=C1c2c(c3c4cc(Br)ccc4[nH]c3c3ccc4ccccc4c23)C(=O)N1O | 116% |
| COc1cccc(Cc2nn3cc(-c4ccccc4)nc3s2)c1 | 69.9% |
| CCCn1c(N)c(C(N)=O)sc1=S | 94.9% |
| CCNCCNc1cc(C2CCCC2)c(C#N)c2nc3ccccc3n12 | -59.3% (active) |
| Nc1nc(Nc2ccc(OCc3cccc(F)c3)cc2)c2c(n1)[nH]c1ccc(O)cc12 | -64.8% (active) |

| SMILES | growth |
| --- | --- |
| Cc1cc2ccccn2c1C(=O)c1ccc(C(=O)c2ccccc2)cc1 | -14.6% (active) |
| C#CCNC(=O)CC[C@]1(C)[C@H]2CC[C@@H]3[C@@H]([C@@](C)(O)CCC=C(C)C)CC[C@@]3(C)[C@]2(C)CC[C@H]1C(=C)C | -41% [100 µM] (active) |
| O=C(NCCCNC(=O)OCc1ccc2c(Br)cc(Br)c(O)c2n1)OCc1ccc2c(Br)cc(Br)c(O)c2n1 | -25.4% (active) |
| COC(=O)c1c(C)nc(Nc2nc3ccccc3s2)nc1-c1ccc(Cl)cc1Cl | 96.3% |
| CCNCCNc1cc(-c2ccc(Cl)c(Cl)c2)c(C#N)c2nc3ccccc3n12 | -62.3% (active) |
| CC1(c2ccc3ccccc3c2)CCC(=O)O1 (stereo not given) | 92.7% |
| CN1CCN(c2ccc3nc(-c4ccc5nc(-c6ccc(O)cc6)[nH]c5c4)[nH]c3c2)CC1 | 40.9% |
| CC1=NN(c2ccccc2Cl)C(=O)/C1=C\c1cn(S(=O)(=O)c2ccc(C)cc2)c2ccccc12 | 114% |
| CC1=C(NCCN2CCCC2)C(=O)c2c(OCc3ccc(F)c(Cl)c3)cccc2C1=O | 98.1% |
| COc1c(O)c(O)cc2c3c(oc12)CC(c1ccc2c(c1)OCO2)CC3=O (stereo not given) | 61.1% |
| COc1cc(C(=O)C(=O)c2cc(OC)c(O)c(OC)c2)cc(OC)c1O | 99.7% |
| O=C(Nc1nc2ccc(C(F)(F)F)cc2s1)c1cc(Cl)ccc1O | -54.4% (active) |
| CCC(=C(c1ccc(OCCN(CC)CC)cc1)c1ccc(OCCN(CC)CC)cc1)c1ccc(Cl)cc1 | -51.6% (active) |
| COc1ccc(C2CC(c3cccc(Nc4ccncc4)c3)=NN2c2ccccc2)cc1 (stereo not given) | -32.8% (active) |
| COc1cc2c(cc1OCCCCCCN1CCN(c3ncnc4ccccc34)CC1)N=CC1CCCN1C2=O (stereo not given) | -43.3% (active) |
| O=[N+]([O-])c1ccc(-c2nc(Cl)c3c(n2)CCCC3)o1 | 93.8% |
| COc1cc(/C=C/c2cc(/C=C/c3ccc(O)c(OC)c3)n(C(=O)c3ccc(Cl)cc3)n2)ccc1O | -12.4% (active) |
| Fc1cc(-c2cnc3nonc3n2)c(Cl)cc1Cl | -20.2% (active) |
| Oc1ccccc1-c1nnc(COc2ccc(Cl)cc2Cl)o1 | 3.89% (active) |
| COc1cc2nc(N3CCCC3)nc(NCC3CCCCC3)c2cc1OC | -57.2% (active) |
